Measured values reported in ChEMBL document CHEMBL3988442, “University of Dundee, Small-Polar-MMV Screening Library” (2021).
In all, about 48,000 compounds went through this assay and about 13,000 (27%) showed an effect of 50% or more. This is one part of the list.

tested on: Wolbachia pipientis; assay: Anti-Wolbachia Cell-Based Screen; format: functional; parameters: scale not given: in the data most compounds retested in dose-response had high values; conditions: 5 µM

Structure (SMILES) | Percent Effect
Cc1nc2n(n1)CC(Nc1cc(C(F)(F)F)nc3ncnn13)CC2 (stereo not given) | 10.68%
CCCn1cnc2c1CN(S(=O)(=O)c1ccc(F)cc1)[C@H](C(=O)OC)C2 | -2.883%
O=C(CS(=O)(=O)c1ccccn1)NC1CCCc2ccccc21 (stereo not given) | 25.59%
CNC(=O)C(C)CN(C)C(=O)Nc1cc(-n2cccc2)ccc1F (stereo not given) | 4.281%
Cc1ccc(N2CCCC(NCc3ccc(C)o3)C2)nn1 (stereo not given) | 12.24%
COCCN1C[C@H]2[C@@H](C1)N(C(=O)c1cccs1)CC[C@H]2OC | -4.854%
CC(C)N1CCCC1c1csc(N)n1 (stereo not given) | 125.7%
CC(=O)N1CCCN(c2nccc(-c3cn(C)nc3C)n2)CC1 | -3.527%
CNC(=O)COc1ccccc1CNCc1c(C)noc1C | -55.32%
CCc1noc(C)c1C(=O)N1CCC2(CCCN(CC(C)(C)C)C2=O)C1 (stereo not given) | 101.6%
CCN(Cc1cccc2c1OCO2)C(=O)NCCOC | 78.96%
Cn1c(CCCNC(=O)Nc2cn[nH]c2)nc2ccccc21 | -21.13%
CC(C)CC(=O)N1CCc2ccc(S(=O)(=O)N3CCN(C)CC3)cc2C1 | 0.4144%
Cc1cc2nc(C(C)C)cc(NCCc3cccn3C)n2n1 | 113.2%
CN1CCN(C2CCN(CCOc3ccc(F)cc3)CC2)C1=O | -2.232%
Cc1noc(C)c1-c1nc(C2CCCN(CCC(N)=O)C2)ccc1CO (stereo not given) | 98.23%
Cn1cc(NC(=O)CCc2ccsc2)ccc1=O | -1.148%
CN(CC(F)(F)F)C(=O)CNC(=O)N1CCCC(C(F)(F)F)C1 (stereo not given) | 92.98%
Cc1csc(C2CCCCN2C(=O)c2cc(C(C)C)[nH]n2)n1 (stereo not given) | 109.6%
Cc1ccc([C@@H]2CN(S(=O)(=O)N(C)C)C[C@H]2N(C)C)cc1 | 0.6697%
Cc1nn(CCC#N)c(C)c1CCC(=O)N(C)Cc1ccc(F)cc1F | 10.09%
CCn1cc(CN2CCCN(C(=O)CCc3nccs3)CC2)cn1 | 73.27%
CCn1nc2c(cc1=O)CN(Cc1nc(-c3ccccn3)no1)CC2 | -6.264%
Cn1c(C(=O)N2CCc3[nH]cnc3C2C(=O)O)ccc1-c1ccccc1 (stereo not given) | 10.75%
O=C(c1cc(CC2(NCC3CCCCC3)COC2)no1)N1CCCCC1 | 0.2272%

Structure (SMILES) | Percent Effect
CN(C)c1ncc(-c2cncn2CCc2ccc3c(c2)OCCO3)cn1.Cl | 96.16%
CN(C)CCN1C[C@@H]2OCCN(Cc3cnn(C)c3)[C@@H]2C1 | -15.62%
COc1ccnc(N2CCN(Cc3ncc(C(C)(C)C)o3)CC2)n1 | 7.68%
CCOC(=O)[C@]12CCCN(Cc3ccco3)C[C@H]1CN(CCN(C)C)C2.O=C(O)C(F)(F)F.O=C(O)C(F)(F)F.O=C(O)C(F)(F)F | 13.18%
CN(C)C(=O)C1CCN(C2CCN(CC3CCC3)CC2)CC1.O=C(O)C(F)(F)F.O=C(O)C(F)(F)F | 115.1%
COCc1cnc2n1CCN(S(=O)(=O)c1c(C)nn(C)c1C)C2C (stereo not given) | -6.968%
COc1cccc2c1N(C(=O)c1ccc(C)nc1)CCC2 | 2.178%
O=C(NCCC1CCCCO1)c1cc(COc2cncc(Cl)c2)on1 (stereo not given) | -5.256%
Cc1ccn(CCNc2ncnc3c2CCN(c2cnccn2)CC3)n1 | 7.115%
Cc1nc(NC(=O)NCc2nc3cccc(C)c3n2C)oc1C | 43.9%
Cc1nc(-c2ccc(Cl)s2)sc1C(=O)NCCS(N)(=O)=O | -0.7868%
Cc1ccc(CCNc2nccc(-c3cc(C(=O)O)ccn3)n2)o1 | -34.17%
CC(NCCn1cccn1)c1cc(F)ccc1F (stereo not given) | 17.19%
Cc1nc(CSc2ccc(C(F)(F)F)cn2)no1 | -11.09%
CN(C)CCO[C@H]1CN(Cc2ccc3c(c2)OCO3)[C@@H]2COC[C@H]12.O=C(O)C(F)(F)F.O=C(O)C(F)(F)F | -6.328%
CCOCCNS(=O)(=O)c1ccc2c3c1CCCN3C(=O)CO2 | 17.61%
O=C(O)C(F)(F)F.O=C(O)C(F)(F)F.O=c1ccc2c(n1CCN1CCCC1)CCN(Cc1ccoc1)CC2 | -0.3339%
COc1ccccc1CN(C)c1nccc(-c2cn(C)nc2C)n1 | -7.113%
Cc1ccc(C(=O)Nc2cc(C(N)=O)ccc2N2CCCCC2)cc1F | -3.619%
COc1ncccc1NC(=O)N1CCCC1c1cc(C)no1 (stereo not given) | -4.048%
COCCCNC(=O)C1CN(C(=O)c2cnccn2)C1 | 10.57%
CCOCC1CN(S(=O)(=O)N(C)C)Cc2cnn(CC)c21.O=C(O)C(F)(F)F (stereo not given) | -6.757%
O=C(O)C(F)(F)F.O=C(c1ncccn1)N1C[C@H]2CCC[C@@]2(COCc2cccnc2)C1 | 0.3809%
CC(C)Cc1cc(C(=O)N2CCC(C(=O)N3CCOCC3)CC2)on1 | -1.733%
CN(Cc1cccs1)C1CCC[C@@H]2CN(C(N)=O)C[C@H]12.O=C(O)C(F)(F)F (stereo not given in full) | 5.173%

Structure (SMILES) | Percent Effect
CC(=O)N[C@@H]1CN(C(=O)c2ccoc2)C[C@H]1c1ccc(C)cc1 | 0.232%
O=S(=O)(C1CC1)N1CCO[C@H]2[C@H](OCC3CCCC3)CC[C@@H]21 | -8.752%
CN(Cc1ccsc1)C(=O)c1cccc(S(=O)(=O)NCC2CCCO2)c1 (stereo not given) | 104.2%
Cc1cnn(CC2CCCCN2Cc2nc(N)c3ccccc3n2)c1 (stereo not given) | -1.986%
COc1ccccc1N1CCN(C(=O)Cn2nc(C)cc2C)CC1(C)C | -9.26%
Cn1cc(-c2nnc3sc(C4CCC4)nn23)cn1 | 131.8%
Cc1ccccc1CN(C)C(=O)CN1CCCCC1Cn1cncn1 (stereo not given) | 13%
Cc1cccnc1NC(=O)c1ccc(-n2cncn2)nn1 | -9.23%
COc1c(CNCCC(=O)NC2CCCC2)c(C(C)C)nn1C | 98.08%
CC(=O)N1CCN(C(=O)CCNc2snc(Cl)c2C#N)CC1 | -5.282%
Cc1noc(C)c1CCC(=O)N1CCCN(Cc2cscn2)CC1 | -9.58%
CC(C)c1nc(CN2CCCCC2Cn2cncn2)cs1 (stereo not given) | 82.22%
CC(C)CCNC(=O)C(c1cccc(F)c1)N(C)C (stereo not given) | -2.485%
CCc1ccc(CN2CCN(C)C3(CCC(=O)N(CC4CC4)CC3)C2)o1 (stereo not given) | 1.557%
COc1ccc(C(C)NCCc2ccc(NC(C)=O)cc2)c(OC)c1 (stereo not given) | 110.9%
CCS(=O)(=O)N1CCC2(CC1)CC[C@@]1(C(=O)NC)CN(C(C)=O)C[C@@H]21 | 0.6663%
CC(C)n1cc(CN2CCCN(C(=O)c3cccn3C)CC2)cn1 | 7.673%
Cn1c(CN2CCOCC2)nnc1C1CCN(C(=O)C2CCCC2)CC1 | -7.454%
Fc1cnc(N2CCn3c(CN4CCCC4)nnc3C2)nc1.O=C(O)C(F)(F)F | -4.314%
COCCn1ccc(NC(=O)Nc2ccccn2)n1 | 7.746%
COC1COC2(CCN(C(=O)c3ccc4ccccc4c3)CC2)C1 (stereo not given) | 112.4%
O=C(Nc1ccc(F)c(-n2cccc2)c1)NC1(CCO)CCOCC1 | 29.93%
COCCCNC(=O)Cc1cc(-c2ccccc2)on1 | -3.078%
CN(Cc1cc(C(C)(C)C)n[nH]1)Cc1c[nH]nc1-c1ccc(F)cc1 | -14.5%
COc1ccccc1C(=O)N1CC(=O)N(C2CCCCC2)CC(O)C1 (stereo not given) | 104.3%

Structure (SMILES) | Percent Effect
CN(C)[C@@H]1CO[C@H](CNC(=O)CC(C)(C)C)[C@H]1O | -5.201%
CCN1CCCC1CNCc1cc2cc3c(cc2[nH]c1=O)OCCO3 (stereo not given) | 90.42%
CC1CN(c2ccc(CNC(=O)NCCn3ccnc3)cn2)CCO1 (stereo not given) | -7.777%
Cn1nccc1CN1CCCC(COc2ccccc2F)C1 (stereo not given) | 162.8%
CC(C(=O)N1CCCN(c2ccc(C#N)cc2)CC1)n1cccn1 (stereo not given) | 143.8%
Cc1ncsc1C(=O)N(C)Cc1ccncc1 | -15.3%
CC(C)(C)c1ncc2c(n1)CN(C(=O)c1ccc(C#N)nc1)C2 | -2.492%
Cc1cccc(N2CCC(NC(=O)CCCc3cccs3)CC2)n1 | -12.55%
CCc1cccc(OC2CN(C(=O)[C@@H](N)[C@@H](C)O)C2)c1 | -4.168%
CC(=O)Nc1nc(C(=O)N2CCC(Nc3cccnn3)CC2)cs1 | -3.618%
COc1cccc(CNC(=O)c2nc3c(o2)CN(S(C)(=O)=O)C3)c1 | -11.41%
O=C(c1cc(Cl)ccc1OC1CCN(C2CCCC2)CC1)N1CCCO1 | -1.079%
CCCc1cc(=O)[nH]c2nnc(SCC(=O)NCc3ccc(C)cc3)n12 | -24%
CC(C)N1CCC2(CC1)CN(C)C(=O)C[C@H]2C(F)(F)F | -3.989%
Clc1cccc(N2CCC(NCc3ncc[nH]3)C2)c1 (stereo not given) | -6.784%
N[C@@H]1CCCN(C(=O)Cc2c[nH]c3ccccc23)[C@H]1c1ccccc1F | 92.02%
CN(Cc1ccco1)Cc1ccccc1CNC(=O)c1cnccn1 | 7.808%
Cc1cnn(CCNCC(=O)NCCOc2ccccc2)c1 | -6.94%
CN(CC1(C)COC1)C(=O)c1cc(-c2cnn(C)c2)nc2ccccc12 | 150.1%
CC1c2ncc(Cn3cncn3)n2CCN1C(=O)N(C)C (stereo not given) | 113.2%
COc1cc(CNc2cnn(C(C)(C)C)c(=O)c2Cl)ccn1 | -46.44%
CC(C)(C#N)CCCS(=O)(=O)c1nccn1-c1cccc(F)c1 | -8.679%
Cc1cnc(C(=O)N2CCN(C(=O)C(C)C)[C@@H]3CS(=O)(=O)C[C@@H]32)cn1 | -9.288%
COC(=O)N1CCCCC1C(=O)N1CCCN(c2ccnc(C)c2)CC1 (stereo not given) | 2.606%
CCS(=O)(=O)c1ccc(N2CCC(NC(=O)CCC(C)C)CC2)cc1 | 4.61%
